Results filed as inconclusive are left out. The source made the active and inactive calls. Calls come from the whole dose curve; as a rule, active = well fitted inhibition curve with a large enough effect; inconclusive = small, poorly fitted or top-dose-only effect; inactive = flat fitted curve, though single readings scatter.
Each molecule was assayed against Calcium and integrin-binding protein 1 (Homo sapiens) (UniProt Q99828) (assay: Primary qHTS for Identification of Calcium Integrin Binding Protein 1 (CIB1) Competitor (AID 1508620;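 note: GST tagged CIB1 binding a fluorescein labelled alphaIIb integrin peptide tracer; top concentration of the series differs between compounds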)). Conditions: CIB1-GST / FITC-alphaIIb peptide fluorescence polarization; series mostly up to 114 µM; activity change, negative = inhibition: at the top concentration.
Calcium and integrin-binding protein 1 (Homo sapiens), sequence (Q99828 whole entry, looked up): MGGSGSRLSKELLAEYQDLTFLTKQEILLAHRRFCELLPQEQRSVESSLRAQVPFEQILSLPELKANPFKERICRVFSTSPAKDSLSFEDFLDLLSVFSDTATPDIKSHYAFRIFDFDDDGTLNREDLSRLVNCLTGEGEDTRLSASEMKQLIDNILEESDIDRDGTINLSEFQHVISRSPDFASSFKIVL
Source text: Assay Provider: Ulhas P. Naik, PhD Sidney Kimmel Medical College Thomas Jefferson University, Philadelphia, PA Primary function of platelets is to maintain hemostasis. At the site of vascular injury, platelets adhere to adhesive proteins such as collagen and von Willebrand factor. Adherent platelets are activated and generate soluble platelet agonists such as thrombin, ADP and thromboxane A2. Following exposure of circulating platelets to these agonists, results in platelet shape change, granule secretion and activation of platelet integrin alphaIIb-beta3. Ligand binding to activated integrin alphaIIb-beta3 triggers outside-in signaling, leading to platelet aggregation, stabilization of platelet plug, and clot retraction. Upon atherosclerotic plaque rupture also causes platelet plug formation, which underlies a number of cardiovascular diseases such as myocardial infraction and stroke. A number of anti-platelet drugs such as aspirin, clopidogrel, prasugrel, vorapaxar, and eptifibatide are currently available to prevent the thrombotic complications. However, these anti-platelet agents have several limitations including inherent variability in individual responses, developing resistance, and serious bleeding side effects. For these reasons they are not suitable for long-term protection. Based on the experiences with current anti-platelet drugs, it appears that the most useful therapeutic approach is to intersect the secondary responses such as integrin outside-in signaling or recruitment of platelets by TxA2 and secreted ADP. Compounds, which can largely preserve the primary hemostatic function of platelets but inhibit secondary response will be most desired therapeutic agents for treatment of cardiovascular disease. CIB1 is a calcium integrin binding protein, which specifically interact with the alphaIIb subunit of integrin alphaIIb-beta3. Binding of CIB1 to alphaIIb regulates the outside-in signaling in platelets, which is needed for thrombus stabilization and thrombus growth. […] Therefore, we propose that discovery of a small molecule that can prevent the association of CIB1 and alphaIIb-beta3 will be a potential anti-platelet agent that can block the thrombus formation without undue effect on hemostasis. Reference: [1] Naik MU, Nigam A, Manrai P, et al. CIB1 deficiency results in impaired thrombosis: the potential role of CIB1 in outside-in signaling through integrin alpha IIb beta 3. J Thromb Haemost.
PROTOCOL TABLES SEQUENCE No. (1, 2, 3, etc.); […] (e.g., Cells, Incubation, Reagent, etc.); VALUE and DESCRIPTION. 1; Reagent; 3 uL; Protein or buffer (4/3x) 2; Compound; 46 nL; Control inhibitor / compound library 3; Time; 15 min; Room temperature incubation 4; Reagent; 1 uL; Fluorescent labeled peptide (4x) 5; Time; 1000 rpm; Centrifuge 6; Time; 15 min; Room temperature incubation 7; Detection; Ex 480/ Em 540; ViewLux Fluorescence Read NOTES (numbers refer to sequence above) 1; Protein Mixture: C1B1-GST (final concentrations of 1 uM). […] 3; Room temperature incubation. 4; Fluorescent Labeled Peptide: FITC-aIIb (final concentration of 100 nM). Sequence of alphaIIb peptide: Acetyl-[…]-FITC (purity is 95.83%). 5; Centrifuge 1000 rpm (164 g) for 15 seconds. 6; Room temperature incubation. 7; ViewLux Fluorescent Polization Read: excitation = 480(20) / emission = 540(25) S and P; FITC Dichroic mirror.
CC(=O)Nc1sc2c(c1-c1ccco1)CCNC2 was tested, and the “activity change, negative = inhibition” value was -14.5% (inactive). COc1ccnc(NCc2ccc(O)c3ncccc23)c1 was tested, and the “activity change, negative = inhibition” value was 8.74% (inactive). With O=C(NCCc1nc2ccccc2n1CCOc1ccccc1F)C1CCCCC1 the “activity change, negative = inhibition” value was 2.21% (inactive). For O=C1c2ccccc2C(=O)N1c1ccccc1O, the “activity change, negative = inhibition” value was 1.09% (inactive). CC(C)(C)OC(=O)NCC(=O)NNC(=O)C(C(=O)OCc1ccccc1)c1ccccc1 (stereo not given) was tested, and the “activity change, negative = inhibition” value was 1.53% (inactive). In the case of NC(=O)C1CCN(c2nc(-c3ccc(N)cc3)cs2)CC1, the “activity change, negative = inhibition” value is reported as -2.43% (inactive). O=C1CCCC2=C1C(c1[nH]ncc1Cl)NC(=NCc1ccncc1)N2 (stereo not given) was tested, and the “activity change, negative = inhibition” value was -4.89% (inactive). In the case of Cc1ccc(-c2cc(C(=O)Nc3ccc(-n4cccn4)cc3)c3ccccc3n2)cc1C, the “activity change, negative = inhibition” value is reported as 7.16% (inactive). With O=C(CCCc1ccc2cccnc2n1)NCc1cc(-c2ccc(F)c(C(F)(F)F)c2)no1 the “activity change, negative = inhibition” value was 4.19% (inactive). With O=C1CCCC2=C1C(c1[nH]ncc1Cl)NC(=NCc1cccnc1)N2 (stereo not given) the “activity change, negative = inhibition” value was 1.94% (inactive). For c1nc(NCC2CCCOC2)c2cc(-c3ccc4c(c3)OCO4)ccc2n1 (stereo not given), the “activity change, negative = inhibition” value was -13.3% (inactive). With CC(C)(C)OC(=O)N1CCN(c2ccc(NCc3nnc(-c4ccc(C#N)cc4)o3)cc2)CC1 the “activity change, negative = inhibition” value was -0.469% (inactive). CC(=O)Nc1sc2c(c1-c1nc3ccccc3s1)CN(C(C)C)C2 was tested, and the Potency was “inactive”. With O=C(N[C@H]1CCCc2c1cnn2-c1ccc(F)cc1F)c1ccccn1 the “activity change, negative = inhibition” value was -0.229% (inactive). With Cc1ccnc(NC(=S)N2CCN(c3cccc(C(F)(F)F)c3)C2)c1 the “activity change, negative = inhibition” value was 0.285% (inactive). For COc1cc(Nc2nc(-c3ccncc3)nc3ccccc23)ccc1NS(C)(=O)=O, the “activity change, negative = inhibition” value was 2.02% (inactive). With CCOC(=O)c1ccoc1-c1ccc2ncnc(NCc3csc(C)n3)c2c1 the “activity change, negative = inhibition” value was -3.63% (inactive). In the case of O=C(O)c1ccc(CSc2nnc(-c3cccc([S+](=O)([O-])NC4CCCC4)c3)n2-c2ccccc2)cc1, the “activity change, negative = inhibition” value is reported as -3.25% (inactive). For Brc1sc2c(c1-c1nc3ccccc3s1)CCNC2, the “activity change, negative = inhibition” value was 3.6% (inactive). For N#Cc1cccc(NC(=O)Nc2nnc(-c3ccncc3)s2)c1, the “activity change, negative = inhibition” value was 3.15% (inactive). With COc1cccc(C2c3c(ncn(-c4ccccc4C(C)(C)C)c3=N)Oc3ccc4ccccc4c32)c1 (stereo not given) the “activity change, negative = inhibition” value was 7.01% (inactive). For CC(=O)c1ccccc1-c1ncc(C)c(NCC2CCN(c3cccnc3)CC2)n1, the “activity change, negative = inhibition” value was 7.27% (inactive). Cc1cccc(-n2cnc3cc(C(=O)N4CCC(N5CCOCC5)CC4)ccc32)c1 was tested, and the “activity change, negative = inhibition” value was 1.48% (inactive). Cc1cccc(-n2cnc3cc(C(=O)N4CCC(Cc5ccccc5)CC4)ccc32)c1 was tested, and the “activity change, negative = inhibition” value was -6.76% (inactive). For COc1ccc(C(=O)N(Cc2ccccc2)Cc2ccco2)c(O)c1, the “activity change, negative = inhibition” value was -8.23% (inactive). In the case of O=C(c1ccccc1)N(C(=O)c1ccccc1)c1ncnc2c1C(c1ccccc1)c1c(ccc3ccccc13)O2 (stereo not given), the “activity change, negative = inhibition” value is reported as 1.59% (inactive). With Fc1cc(Nc2nc(-c3ccncc3)nc3ccccc23)ccc1C(F)(F)F the “activity change, negative = inhibition” value was 2.78% (inactive). With C#CCOc1ccc(-c2nnc3n2N=C(c2ccc(OC)c(OCC(C)=O)c2)CS3)cc1 the “activity change, negative = inhibition” value was 17.2% (inactive). COCC(=O)NCCc1nc2ccccc2n1CCOc1ccc(C)cc1 was tested, and the “activity change, negative = inhibition” value was 3.74% (inactive). With O=C(Nc1ccc(Cl)c(Cl)c1)Nc1ccnc(-c2ccncc2)n1 the “activity change, negative = inhibition” value was 0.417% (inactive). O=S(=O)(c1ccc2c(c1)OCO2)N1CCN(S(=O)(=O)c2c(F)cccc2F)CC1 was tested, and the “activity change, negative = inhibition” value was 1.85% (inactive). For COc1ccc(N2C[C@]34C=C[C@H](O3)C(C(=O)O)C4C2=O)cc1 (stereo not given in full), the “activity change, negative = inhibition” value was -3.16% (inactive). With N#Cc1cccc(-c2csc(N3CCC(C(N)=O)CC3)n2)c1 the “activity change, negative = inhibition” value was 1.27% (inactive). With Nc1cccc(OCCn2c(CCNC(=O)C3CCCCC3)nc3ccccc32)c1 the “activity change, negative = inhibition” value was -5.11% (inactive). COc1ccc(C2Nc3ccccc3C(=O)N2Cc2ccccc2)cc1COc1cccc(C)c1 (stereo not given) was tested, and the “activity change, negative = inhibition” value was -3.92% (inactive). In the case of O=C(O)CN1C(=O)/C(=C/c2ccc(-c3cccc(Cl)c3)o2)SC1=S, the “activity change, negative = inhibition” value is reported as 58.9% (inactive). For CCOc1ccc(CCNC(=O)c2ccc3[nH]ccc3c2)cc1OCC, the “activity change, negative = inhibition” value was 0.152% (inactive). In the case of COc1cccc(C2c3c(ncn(-c4cccc(C)c4)c3=N)Oc3ccc4ccccc4c32)c1 (stereo not given), the “activity change, negative = inhibition” value is reported as 8.38% (inactive). With S=C(Nc1cc(Cl)ccn1)N1CCN(c2ccc(Cl)cc2Cl)CC1 the “activity change, negative = inhibition” value was 1.39% (inactive). With O=C(O)c1ccc(-n2cccc2/C=C2\SC(=O)N(Cc3ccc(F)cc3)C2=O)cc1 the “activity change, negative = inhibition” value was 5.21% (inactive).

From PubChem BioAssay (NCATS)
% is set by controls: 0 for no effect and ±100 for the full control effect.
